Holding throughout (set-up): species or system human, MV4-11 + K-562 + COLO205 + SK-N-BE2 + OVCAR-8
For one test, the system named is CIT. The conditions noted are these: read-out: apparent Kd; compound concentrations:100 nM and 1000 nM (sheet 'Samples'); n = 1.
Another test deals with CSNK1A1. The conditions noted are these: read-out: apparent Kd; compound concentrations:100 nM and 1000 nM (sheet 'Samples'); n = 1.
The next test relates to CSNK1D. The following applies: read-out: apparent Kd; compound concentrations:100 nM and 1000 nM (sheet 'Samples'); n = 1.
The subject of a further test is CSNK1E. The following applies: read-out: apparent Kd; compound concentrations:100 nM and 1000 nM (sheet 'Samples'); n = 1.
For another test, the system named is DDR1. The conditions noted are these: read-out: apparent Kd; compound concentrations:100 nM and 1000 nM (sheet 'Samples'); n = 1.
The test system of a further test is MAPK11. The conditions noted are these: read-out: apparent Kd; compound concentrations:100 nM and 1000 nM (sheet 'Samples'); n = 1.
Another test concerns MAPKAPK2. The following applies: read-out: apparent Kd; compound concentrations:100 nM and 1000 nM (sheet 'Samples'); n = 1.
A further test has as its system NLK. The conditions noted are these: read-out: apparent Kd; compound concentrations:100 nM and 1000 nM (sheet 'Samples'); n = 1.
In the next test the test system is PRKCA. The following applies: read-out: apparent Kd; compound concentrations:100 nM and 1000 nM (sheet 'Samples'); n = 1.
The subject of another test is PRKD2. The conditions noted are these: read-out: apparent Kd; compound concentrations:100 nM and 1000 nM (sheet 'Samples'); n = 1.
Another test concerns PRKD3. The following applies: read-out: apparent Kd; compound concentrations:100 nM and 1000 nM (sheet 'Samples'); n = 1.
For a further test, the system named is RIPK2. The conditions noted are these: read-out: apparent Kd; compound concentrations:100 nM and 1000 nM (sheet 'Samples'); n = 1.
In the next test the test system is SIK3. The following applies: read-out: apparent Kd; compound concentrations:100 nM and 1000 nM (sheet 'Samples'); n = 1.
The subject of the next test is TNIK. The conditions noted are these: read-out: apparent Kd; compound concentrations:100 nM and 1000 nM (sheet 'Samples'); n = 1.
The next test has as its system CDK6. The conditions noted are these: read-out: apparent Kd, n = 1.
Another test deals with EGFR. The conditions noted are these: read-out: apparent Kd; compound concentrations: 100 nM and 1000 nM (sheet 'Samples'), CATDS: 0.84328926118449798; n = 1.
A further test has as its system FYN. The conditions noted are these: read-out: apparent Kd; compound concentrations:100 nM and 1000 nM (sheet 'Samples'); n = 1.
In the next test the test system is MAP2K2. The conditions noted are these: read-out: apparent Kd; compound concentrations:100 nM and 1000 nM (sheet 'Samples'); n = 1.
Another test concerns MAPK14. The conditions noted are these: read-out: apparent Kd; compound concentrations:100 nM and 1000 nM (sheet 'Samples'); n = 1.
The subject of the next test is PI4KA. The conditions noted are these: read-out: apparent Kd; compound concentrations:100 nM and 1000 nM (sheet 'Samples'); n = 1.
The next test has as its system PIK3C2A. The conditions noted are these: read-out: apparent Kd; compound concentrations:100 nM and 1000 nM (sheet 'Samples'); n = 1.
The subject of another test is PIK3C3. The conditions noted are these: read-out: apparent Kd; compound concentrations:100 nM and 1000 nM (sheet 'Samples'); n = 1.
For the next test, the system named is PIK3CB. The conditions noted are these: read-out: apparent Kd; compound concentrations: 100 nM and 1000 nM (sheet 'Samples'), CATDS: 0.44243244506727197; n = 1.
The next test has as its system PIK3CD. The conditions noted are these: read-out: apparent Kd; compound concentrations: 100 nM and 1000 nM (sheet 'Samples'), CATDS: 0.27438684743153402; n = 1.
A further test concerns PIM2. The following applies: read-out: apparent Kd; compound concentrations:100 nM and 1000 nM (sheet 'Samples'); n = 1.
A further test deals with PRKDC. The conditions noted are these: read-out: apparent Kd; compound concentrations:100 nM and 1000 nM (sheet 'Samples'); n = 1.
Another test relates to RIOK2. The conditions noted are these: read-out: apparent Kd; compound concentrations:100 nM and 1000 nM (sheet 'Samples'); n = 1.
The next test has as its system VDAC3. The following applies: read-out: apparent Kd; compound concentrations:100 nM and 1000 nM (sheet 'Samples'); n = 1.
The subject of another test is CLK1. The conditions noted are these: read-out: apparent Kd; compound concentrations:100 nM and 1000 nM (sheet 'Samples'); n = 1.
In the next test the test system is CLK4. The conditions noted are these: read-out: apparent Kd; compound concentrations:100 nM and 1000 nM (sheet 'Samples'); n = 1.
In the next test the test system is DYRK1A. The following applies: read-out: apparent Kd; compound concentrations:100 nM and 1000 nM (sheet 'Samples'); n = 1.
Another test relates to MAP3K5. The conditions noted are these: read-out: apparent Kd; compound concentrations:100 nM and 1000 nM (sheet 'Samples'); n = 1.
Another test concerns MAP3K6. The following applies: read-out: apparent Kd; compound concentrations:100 nM and 1000 nM (sheet 'Samples'); n = 1.
Another test relates to NUAK1. The conditions noted are these: read-out: apparent Kd; compound concentrations:100 nM and 1000 nM (sheet 'Samples'); n = 1.
The subject of another test is NUAK2. The following applies: read-out: apparent Kd; compound concentrations:100 nM and 1000 nM (sheet 'Samples'); n = 1.
In another test the test system is PDGFRB. The following applies: read-out: apparent Kd; compound concentrations:100 nM and 1000 nM (sheet 'Samples'); n = 1.
Another test concerns PI4KB. The conditions noted are these: read-out: apparent Kd; compound concentrations:100 nM and 1000 nM (sheet 'Samples'); n = 1.
The test system of a further test is PKN2. The conditions noted are these: read-out: apparent Kd; compound concentrations:100 nM and 1000 nM (sheet 'Samples'); n = 1.
Another test deals with RPS6KA1. The following applies: read-out: apparent Kd; compound concentrations:100 nM and 1000 nM (sheet 'Samples'); n = 1.
For a further test, the system named is RPS6KA6. The conditions noted are these: read-out: apparent Kd; compound concentrations:100 nM and 1000 nM (sheet 'Samples'); n = 1.
For a further test, the system named is RPS6KB1. The conditions noted are these: read-out: apparent Kd; compound concentrations:100 nM and 1000 nM (sheet 'Samples'); n = 1.

Where two headings read alike, the source gives them in different places.

On to `Cl.Nc1nccc(-c2c(-c3ccc(F)cc3)ncn2C2CCNCC2)n1` [SB-220025-A], for which the potency estimated from few doses in the test with CIT is 815 nM; in the test with CSNK1A1, 19.8 nM; in the test with CSNK1D, 1.63 nM; in the test with CSNK1E, 2.51 nM; with DDR1, 1350 nM; in the test on MAPK11, 689 nM. The potency estimated from few doses was 3.23 nM in the test with MAPKAPK2; 324 nM in the test with NLK; 2370 nM in the test on PRKCA; 956 nM in the test with PRKD2; 1420 nM in the test on PRKD3; 68.3 nM in the test on RIPK2. Also, the values for the potency estimated from few doses in the test on SIK3 and with TNIK were 1140 nM and 1610 nM, respectively.

Take `CNC(=O)c1cccc(C#Cc2cncnc2Nc2ccc(OCc3cccc(F)c3)c(Cl)c2)c1` [GW772405X]: the potency estimated from few doses is 1780 nM in the test with CDK6 (compound concentrations: 100 nM and 1000 nM (sheet 'Samples'), CATDS: 0.35534490355550902); 182 nM in the test with EGFR.

In the case of `O=c1cc(N2CCOCC2)nc2n(Cc3cccc(F)c3)ccn12` [GSK2297430A], the potency estimated from few doses in the test on CDK6 (compound concentrations:100 nM and 1000 nM (sheet 'Samples')) is 2000 nM; with FYN, 1140 nM; with MAP2K2, 1780 nM; in the test on MAPK14, 1450 nM; in the test on PI4KA, 1610 nM; in the test with PIK3C2A, 2440 nM. Moreover, the potency estimated from few doses was 235 nM in the test on PIK3C3; 31.5 nM in the test with PIK3CB; 68.1 nM in the test with PIK3CD; 1670 nM with PIM2; 1130 nM with PRKDC; 1490 nM in the test with RIOK2. In addition, the potency estimated from few doses in the test with VDAC3 was 1830 nM.

As to `C[C@@H]1CCNC(=O)c2cc3ccc(C(=O)Nc4nc5ccccc5n4CCCN(C)C)cc3n21` [BI00645435], the potency estimated from few doses was 941 nM in the test with CLK1; 931 nM in the test on CLK4; 1000 nM in the test with CSNK1A1; 2100 nM in the test on DYRK1A; 2300 nM in the test with MAP3K5; 1700 nM in the test with MAP3K6. Besides, the potency estimated from few doses in the test on NUAK1 is 110 nM; in the test with NUAK2 it was 383 nM; in the test with PDGFRB, 1670 nM; in the test on PI4KB, 581 nM; with PKN2 it was 1760 nM; with PRKD2 it was 731 nM. Moreover, the potency estimated from few doses with PRKD3 was 1480 nM; with RPS6KA1, 529 nM; in the test on RPS6KA6, 5.39 nM; in the test with RPS6KB1 it was 106 nM.
